Screens from PubChem.
Hck-Nef inh = blocks Nef-activated human Hck kinase; P08631; Recombinant Hck-YEEI plus Nef, Z-Lyte FRET kinase assay; inhibition, % at 20 µM; 220,000 tested, 0.68% active;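 active = Hck-Nef kinase inhibition above about 50%, limit read from the data; inactive = inhibition below that limit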;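 note: 0% = DMSO with Hck plus Nef and 100% = Hck alone without Nef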
Target sequence (P08631 whole entry, looked up): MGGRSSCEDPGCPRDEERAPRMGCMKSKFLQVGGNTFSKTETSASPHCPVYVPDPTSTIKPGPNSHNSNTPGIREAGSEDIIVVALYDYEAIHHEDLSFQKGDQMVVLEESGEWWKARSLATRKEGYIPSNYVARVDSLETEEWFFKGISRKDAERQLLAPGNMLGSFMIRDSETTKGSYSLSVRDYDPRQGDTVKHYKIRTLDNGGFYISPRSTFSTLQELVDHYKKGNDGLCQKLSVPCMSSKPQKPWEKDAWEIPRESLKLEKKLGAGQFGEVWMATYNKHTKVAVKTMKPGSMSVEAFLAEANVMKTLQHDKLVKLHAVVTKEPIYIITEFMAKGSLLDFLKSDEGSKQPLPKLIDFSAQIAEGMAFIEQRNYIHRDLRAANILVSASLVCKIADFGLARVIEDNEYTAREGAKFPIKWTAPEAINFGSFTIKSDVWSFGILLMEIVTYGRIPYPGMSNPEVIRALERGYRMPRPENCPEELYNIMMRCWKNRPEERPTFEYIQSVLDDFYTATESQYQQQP
Mcl1 Bid PPI = disrupts binding of human Mcl-1 to Bid peptide; Q07820; 220,000 tested, 0.97% active; TR-FRET Mcl-1/Bid-Dy647 peptide binding, 1536-well; inhibition, % at 21.7 µM;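 active = compounds that cut the binding signal by more than half at the single screening dose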;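 note: His-tagged Mcl-1 with europium anti-His antibody binding Bid BH3 peptide; 0% = Mcl-1 plus peptide wells and 100% = peptide-only wells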
eIF4E-4G inh = eIF4E/eIF4G interaction inhibition in translation initiation; P63073+Q04637; TR-FRET eIF4E-eIF4GI(517-606) binding, 2 h; inhibition, % at 21.7 µM; 220,000 tested, 0.37% active; AID 782;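 active = inhibition above about 30%, limit read from the data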;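 note: 0% = full FRET control wells and 100% = background wells lacking eIF4GI fragment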
Mcl1 Noxa PPI = disrupts binding of human Mcl-1 to Noxa peptide. inhibition, % at 21.7 µM. Q07820. TR-FRET Mcl-1/Noxa peptide binding, 2 h. 220,000 tested, 1.5% active;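 active = compounds that cut the protein-peptide binding signal by more than 50% relative to plate controls in a single-dose test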;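 note: His-tagged Mcl-1 with rhodamine Noxa BH3 peptide and terbium anti-His antibody; 0% = Mcl-1 plus Noxa peptide wells and 100% = peptide-only wells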
14-3-3 Bad PPI = disrupts binding of bovine 14-3-3 zeta to phospho-Bad peptide. P63103. TR-FRET 14-3-3zeta/Dy647-pBad peptide displacement, 1 h. inhibition, % at 21.7 µM. 220,000 tested, 0.71% active. AID 781;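 active = inhibition above about 70%, limit read from the data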;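 note: 0% = full 14-3-3 plus peptide FRET controls and 100% = background without 14-3-3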
Bim-Mcl-1 = human Bim-Mcl-1 interaction inhibition | Q07820 | Bead-based flow cytometry, Bim peptide-Mcl-1 binding | inhibition, % at 10 µM | 190,000 tested, 0.1% active | AID 1009; in the data active = inhibition above about 40%;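 note: 0% = no compound tracer wells and 100% = peptide blocker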
Starred values were filed as active, the others as inactive; . = no result shown; + = active, no number; [ ] = another dose, or the depositor's remark. Shown are actives, neighbours in structure and some others; about 3.5% of the full set was active somewhere.

SMILES	Hck-Nef inh	Mcl1 Bid PPI	eIF4E-4G inh	Mcl1 Noxa PPI	14-3-3 Bad PPI	Bim-Mcl-1
CCC1CCCCN1C(=O)CCc1nnc(C2CCCCC2)o1 (stereo unspecified)	13	-13	0	-1	-5	2
COc1cc(N=Nc2cccc(S(N)(=O)=O)c2)c2ccccc2c1N	0	4	9	67*	-3	.
CCC(C)Sc1cc(C(F)(F)F)c(C(=O)Nc2ccc(Cl)cc2)cn1 (stereo unspecified)	11	-6	-4	20	-10	.
Cc1noc(NS(=O)(=O)c2ccc(NC(=O)CSc3ncccn3)cc2)c1C	12	15	4	11	1	0
CCN1CCN(c2nc(-c3cccnc3)nc3ccccc23)CC1	0	39	2	66*	26	13
CC1CN(C(=O)c2cccc(C(=O)N3CC(C)OC(C)C3)c2)CC(C)O1 (stereo unspecified)	1	97*	-4	13	2	2
O=C(O)c1c[nH]c2c(C(F)(F)F)cccc2c1=O	1	53*	-5	7	39	-1
COc1ccc2nc(C)cc(SCC(=O)N/N=C/c3c(OC)ccc4ccccc34)c2c1	50	64*	19	3	96*[fluorescence artefact?]	-12
Cc1nc2c(C)cccc2cc1C(=O)N/N=C/c1ccc(N(C)C)cc1	1	-26	2	18	-15	0
CCOCCCNC(=S)N1CCC(C(=O)c2ccc3c(c2)OCCO3)CC1	-1	-8	-3	72*	-3	2
CC(C)n1c(=N)c(C(=O)NCCc2ccccc2)cc2c(=O)n3ccccc3nc21	138*	-17	0	9	9	0
COc1cccc2c(=O)c(C(=O)O)c[nH]c12	3	14	4	-76	9	-2
CC1Nc2nc(N(C)C)[nH]c(=O)c2NC1C (stereo unspecified)	7	-14	-1	32	-26	-2
CCc1nn2c(=O)cc(COc3ccc(/C=C4\C(=N)N5N=C(C)SC5=NC4=O)cc3)nc2s1	75*	-49	21	77*	22	2
Cc1ccc(S(=O)(=O)N2CCCCC2)cc1NS(=O)(=O)c1cccc(C(=O)O)c1	-1	-11	0	14	4	0
COc1ccc(C(=O)/C=C/C(=O)N(CC(=O)NCCC(C)C)Cc2cccs2)c(O)c1	21	9	0	66*	2	-5
Cc1ccc(C)c(-n2c(=O)c(C#N)cc3c(=O)n4ccccc4nc32)c1	+	-19	-2	2	-7	0
O=C(Nc1ccc(N2CCCC2)cc1)c1ccccc1F	4	-30	2	82*	4	-5
O=C(C(Cc1ccccc1)n1cccc1)N1CCN(c2ccccc2)CC1 (stereo unspecified)	1	-32	-1	-2	0	1
CCOc1ccc(C(C)=O)cc1N1C(=O)C2C3C=CC(C3)C2C1=O (stereo unspecified)	0	-10	8	14	0	0
Cc1ccc(NC(/C=C/N(C)C)=C/C(=O)C(F)(F)F)c(C)c1	-12	-34	3	13	-4	-2
CCc1nnc(NC(=O)Cc2ccc(OC)cc2)s1	-14	-11	2	11	2	0
COc1ccc(OCc2nc(N)nc(Nc3ccccc3)n2)cc1	1	5	6	15	-3	-4
CCOc1ccc(NC(=O)Cn2nnc3c(cnn3-c3ccc(F)cc3)c2=O)cc1	10	-6	-2	-5	8	0
O=C(Nc1nnc(C23CC4CC(CC(C4)C2)C3)s1)c1ccc(N2C(=O)CCC2=O)cc1	4	-10	62*[fluorescence artefact?]	12	15	-1
CN(CCC#N)C(=O)COC(=O)c1c2c(nc3ccccc13)/C(=C/c1ccco1)CC2	6	63*	7	85*	-10	22
Nc1nc(SCC(=O)Nc2ccc(Cl)cn2)n[nH]1	12	-25	1	-5	2	1
O=C(N/N=C/c1ccncc1)c1ccc(NC(=O)c2cccc(Cl)c2)cc1	-6	-1	-1	5	-3	1
CCOc1ccc(OCC)c(NC(=O)CN2CCN(c3cc(C)ccc3C)CC2)c1	1	51*	4	8	58	-3
COc1ccc(C(=O)N=c2c(C#N)cc3c(=O)n4cccc(C)c4nc3n2Cc2ccco2)cc1	8	20	0	77*	-8	-3
